Screens: PubChem, Sanford-Burnham Center for Chemical Genomics
Only some compounds are listed: those with a hit (about 4% of all), similar ones and a draw of the others.
NLRP3 yeast inh = NALP3 inflammasome inhibitors in reconstituted yeast, primary screen, luminescence, uHTS; Yeast reconstituted NLRP3/ASC/caspase-1, beta-gal luminescence, 24 h; inhibition, % at 10 µM; 0.39% of 330,000 active; AID 2825, 2010;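 active means inhibition of 50% or more; inactive means inhibition below 50%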
tim23-1 inh = growth inhibitors of tim23-1 mutant yeast, primary screen, luminescence, uHTS. S. cerevisiae tim23-1 growth, BacTiter-Glo luminescence, 24 h. inhibition, % at 20 µM. 1.3% of 330,000 active;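 active means growth inhibition of the mutant yeast at or above 50%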;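 further: temperature-sensitive mutant grown at 25 °C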
TIM10 inh = growth inhibitors of isogenic TIM10 control yeast, primary screen, counter-screen for tim10-1 yeast inhibitor project, luminescence, uHTS; inhibition, % at 10 µM; AID 463195, 2010; 1.4% of 330,000 active; S. cerevisiae TIM10 strain growth, BacTiter-Glo luminescence, 24 h;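 active means inhibition of 40% or more at the single tested concentration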;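 further: wild-type TIM10 isogenic control strain grown at permissive 25 °C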
NALP1 yeast inh = NALP1 inflammasome inhibitors in reconstituted yeast, colorimetric, S. cerevisiae, triplicate retest | 0.61% of 280,000 active | inhibition, % at 10 µM | S. cerevisiae NALP1/ASC/caspase-1 growth, X-gal OD620, 72 h; in the data active means inhibition mostly above about 24%, no sharp cut-off; inactive means mostly below about 32%
tim10-1 inh = growth inhibitors of tim10-1 mutant yeast, primary screen, luminescence, uHTS; 2.2% of 330,000 active; AID 463190, 2010; inhibition, % at 20 µM; S. cerevisiae tim10-1 ts strain growth, BacTiter-Glo, 24 h;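 active means inhibition of at least 40%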;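 further: mutant grown at 25 °C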
tim10 confirm = growth inhibitors of wild-type TIM10 yeast, confirmation, counter-screen for tim10-1 synthetic lethality project, single concentration, luminescence, S. cerevisiae. 63% of 4,600 active. inhibition, % at 10 µM. S. cerevisiae tim10 strain growth, BacTiter-Glo luminescence, 24 h. shares compounds with TIM10 inh;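 active means inhibition of yeast growth at or above a set limit in either of two replicates at 10 µM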; further: this counterscreen used the strain with wild-type TIM10
Of the large screens only hits and unclear results are named; the others gave an inactive call (follow-up assays come after a bar, where shown).

O=C(Nc1ccc2c(c1)OCO2)c1cnc(Cl)c(Cl)c1	none (no result: NALP1 yeast inh)
CN(CC1COc2ccccc2O1)C(=S)Nc1ccccc1F (centres undefined)	TIM10 inh 41 | tim10 confirm inactive
Oc1nc(Nc2cccc(Cl)c2)sc1/C=C1\C=Nc2ccccc21	TIM10 inh 44.3 | tim10 confirm inactive
O=C(NCc1ccc2c(c1)OCO2)c1ccccc1	none
Cc1ccc(C)c(C(=O)CSc2nc(C)cc(=O)[nH]2)c1	none
O=C(Nc1cccnc1)OC1CCCC1	none
CN(C)C(C)(C)C#CCCCCC#CC(C)(C)N(C)C	none
COc1cccc(/C(C)=N/NS(=O)(=O)c2ccc(Cl)cc2)c1	none
COc1ccc(Nc2nc(Cl)c(C=O)s2)cc1	TIM10 inh 46 | tim10 confirm inactive
O=[N+]([O-])c1ccc(NS(=O)(=O)N2CCOCC2)cc1	none (no result: NALP1 yeast inh)
O=C(NCc1cccnc1)c1csc2c1CCCC2	none
S=C(NCc1cccs1)Nc1cc(Cl)cc(Cl)c1	TIM10 inh 47.1 | tim10 confirm 55.6
O=[N+]([O-])c1ccc(CSc2nnc(-c3cccnc3)o2)cc1	none
O=C(O)c1ccccc1C(=O)NNc1ccc(Cl)cc1	TIM10 inh 46 | tim10 confirm 30
O=C(Nc1ccncc1)Nc1cccc(Cl)c1Cl	none
O=C(NC(=S)N(CCCCO)C1CCCCC1)c1sc2ccccc2c1Cl	TIM10 inh 42.6 | tim10 confirm inactive
CC(=O)Nc1cccc(C(=O)/C=C/c2ccc(C)cc2)c1	none
CCOC(=O)C1CCCN(C2=NC(=O)/C(=C/c3ccc(N(C)C)cc3)S2)C1 (centres undefined)	none
O=C(CNCCC1=CCCCC1)Nc1ccccc1N1CCCCC1	TIM10 inh 40 | tim10 confirm inactive
Cc1[nH]nc2c1/C(=N\O)CCC2	none
NC(=O)c1nsc(C(=O)N(c2ccccc2F)C(C(=O)NCc2ccccc2)c2ccc(O)cc2)c1N (centres undefined)	TIM10 inh 95.6 | tim10 confirm inactive
CC(c1ccco1)N(C(=O)c1ccccc1NS(=O)(=O)c1ccc(Cl)cc1)c1ccccn1 (centres undefined)	TIM10 inh 45 | tim10 confirm 41
CC(=O)c1ccc(N2Cc3ccccc3C2=NC(=O)c2cccs2)cc1	none
Cc1ccc2nc(-c3ccc(N4C(=O)CC(N5CCC(C(N)=O)CC5)C4=O)cc3)sc2c1 (centres undefined)	TIM10 inh 42 | tim10 confirm 57
c1ccc(-c2csc(Nc3cccnc3)n2)cc1	TIM10 inh 41.6 | tim10 confirm inactive
COc1ccc(C2(O)CCN(CC(=O)Nc3nc(-c4ccccc4)cs3)CC2)cc1	TIM10 inh 51.8 | tim10 confirm 43.2
Cc1ccc(C(C(=O)NC2CCCCC2)N2CCCC2)cc1 (centres undefined)	none
O=C(NCc1ccc(Cl)cc1)c1ccc(Br)o1	TIM10 inh 67.8 | tim10 confirm inactive
Cc1c(C(=O)N2CCN(S(=O)(=O)c3ccccc3)CC2)oc2ccccc12	TIM10 inh 47 (no result: NALP1 yeast inh) | tim10 confirm 32
CC(c1ccc(F)cc1)n1c(-c2ccc3ccccc3n2)n[nH]c1=S (centres undefined)	TIM10 inh 46 | tim10 confirm inactive
Cc1ccc2nc(-c3ccncc3)c(NC3CCCCC3)n2c1	TIM10 inh 43 | tim10 confirm 42
COc1ccc(C(CNC(=O)C(Cc2ccccc2)NC(N)=O)N(C)C)cc1 (centres undefined)	none
CCCNC(=S)Nc1ccccc1	none
O=C(COC(=O)C1CC2CCCC(C1)C2=O)NNC(=O)c1ccc([N+](=O)[O-])cc1 (centres undefined)	none (no result: NALP1 yeast inh)
CS(=O)(=O)c1nc(-c2ccccc2)cc(C(F)(F)F)n1	TIM10 inh 45 | tim10 confirm inactive
O=C1c2ccccc2NC(c2ccco2)N1O (centres undefined)	none
COc1ccc(CNC(=S)Nc2cc(C)cc(C)c2)cc1	TIM10 inh 41 | tim10 confirm inactive
N/C(Cc1cccc2ccccc12)=N\OC(=O)Cc1cccs1	TIM10 inh 49 | tim10 confirm 38
Cc1cc(C)n(S(=O)(=O)c2cccc(Cl)c2Cl)n1	none
Cc1nc2c(ccc3nc(NC(=O)Cc4ccccc4)sc32)s1	TIM10 inh 42 | tim10 confirm 45
CCCCc1nc(NCCO)c(C#N)c2c1CCCC2	none
O=C1c2cccc3c([N+](=O)[O-])ccc(c23)C(=O)N1O	none
CCC(C)n1c(-c2ccco2)nc2nc3ccccc3nc21 (centres undefined)	TIM10 inh 46 | tim10 confirm inactive
N#CC1=C(N)Oc2n[nH]c(-c3cccs3)c2C1c1cccs1 (centres undefined)	TIM10 inh 45.8 | tim10 confirm inactive
COCCNC(=O)C(c1ccc(OC)cc1)N(CCOC)C(=O)CCC(=O)Nc1nccs1 (centres undefined)	none
CC(C)(C)c1ccc2c(c1)N(CC(=O)O)C(=O)CO2	none
CCc1ccccc1NC(=O)CNC(=O)c1cc(C2CC2)nc2c1cnn2C(C)C	none (no result: NALP1 yeast inh)
COc1ccc(-c2nnn(CC(=O)NCCc3c[nH]c4ccccc34)n2)cc1OC	none
Cc1cccc(-c2nc(Nc3ccc(N4CCOCC4)cc3)c3ccccc3n2)c1	none
O=C(NCc1cccs1)c1cccnc1Cl	none
COc1cnc(-c2ccccn2)nc1Oc1ccc(Cl)c2ccccc12	TIM10 inh 53 | tim10 confirm 41
COc1ccc(-n2cc(CN(C)C(C)c3ccncn3)c(-c3cccc(F)c3)n2)cc1 (centres undefined)	none
S=c1nc(-c2sccc2OCc2ccc(Cl)cc2Cl)[nH][nH]1	TIM10 inh 40.6 | tim10 confirm 29.2
COc1ccc(NC(=S)NCCSc2ccc(C)cc2)c(OC)c1	TIM10 inh 45.8 (no result: NALP1 yeast inh) | tim10 confirm inactive
CCSc1ncccc1-c1nc2ccccc2[nH]1	TIM10 inh 43 | tim10 confirm inactive
O=S(=O)(c1ccc2c(c1)OCCO2)N1CCN(Cc2ccccc2)CC1	TIM10 inh 43 | tim10 confirm inactive
